The record followed here is the supplement of paper PMC8728848.

Common to all, as to experiment: glycan array binding signal (z-score within array); higher = stronger binding
Experiment [1] relates to Fuc(a1-2)Gal(b1-3)GalNAc(a1-3)[Fuc(a1-2)]Gal(b1-4)GlcNAc. The note with it: glycan notation: IUPAC condensed, linker removed. The method, boiled down: (§1)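 Glycan array data came from 3228 arrays in the Consortium for Functional Glycomics database, and only arrays with an available protein sequence were kept. Glycan names were put into IUPAC-condensed notation, and columns mapping to the same glycan were averaged. The binding signal is a within-array Z-score, averaged across arrays of one protein sequence run at different concentrations or buffers and across linkers. A negative Z-score can be read as non-binding.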

The test system of experiment [2] is Fuc(a1-2)Gal(b1-3)GlcNAc(b1-3)[Gal(b1-4)GlcNAc(b1-6)]Gal(b1-4)Glc. The note with it: glycan notation: IUPAC condensed, linker removed. The method, boiled down: as §1
In experiment [3] the test system is Fuc(a1-2)Gal(b1-3)GalNAc(a1-3)[Fuc(a1-2)]Gal(b1-4)Glc. The note with it: glycan notation: IUPAC condensed, linker removed. The method, boiled down:
as §1

Experiment [4] concerns Fuc(a1-2)Gal(b1-3)GalNAc(b1-3)Gal. The note with it: glycan notation: IUPAC condensed, linker removed. The procedure, abridged: as §1
For experiment [5], the system named is Fuc(a1-2)Gal(b1-3)GalNAc. The note with it: glycan notation: IUPAC condensed, linker removed. The procedure, abridged: as §1
Experiment [6] deals with Fuc(a1-2)Gal(b1-3)GlcNAc(b1-3)Gal(b1-4)Glc. As to conditions: glycan notation: IUPAC condensed, linker removed. The procedure, abridged:
as §1

Experiment [7] concerns Fuc(a1-2)Gal(b1-3)GalNAc(b1-3)Gal(a1-4)Gal(b1-4)Glc. As to conditions: glycan notation: IUPAC condensed, linker removed; mutation: R125K. The method, boiled down: as §1
In experiment [8] the test system is Fuc(a1-2)Gal(b1-3)GlcNAc(b1-2)Man(a1-3)[Fuc(a1-2)Gal(b1-3)GlcNAc(b1-2)Man(a1-6)]Man(b1-4)GlcNAc(b1-4)GlcNAc. The note with it: glycan notation: IUPAC condensed, linker removed. The procedure, abridged:
as §1

The subject of experiment [9] is Fuc(a1-2)Gal(b1-3)GalNAc(b1-3)Gal(b1-4)Glc. The note with it: glycan notation: IUPAC condensed, linker removed. The method, boiled down: as §1
For experiment [10], the system named is Fuc(a1-2)Gal(b1-3)GalNAc(b1-4)[Neu5Ac(a2-3)]Gal(b1-4)Glc. The note with it: glycan notation: IUPAC condensed, linker removed. The method, boiled down:
as §1

The entries come from a sample that favours the strongest signals as a whole.

Sequence of PILRa (Mus musculus), Q2YSF3 (Q2YSF3 entry or part of it): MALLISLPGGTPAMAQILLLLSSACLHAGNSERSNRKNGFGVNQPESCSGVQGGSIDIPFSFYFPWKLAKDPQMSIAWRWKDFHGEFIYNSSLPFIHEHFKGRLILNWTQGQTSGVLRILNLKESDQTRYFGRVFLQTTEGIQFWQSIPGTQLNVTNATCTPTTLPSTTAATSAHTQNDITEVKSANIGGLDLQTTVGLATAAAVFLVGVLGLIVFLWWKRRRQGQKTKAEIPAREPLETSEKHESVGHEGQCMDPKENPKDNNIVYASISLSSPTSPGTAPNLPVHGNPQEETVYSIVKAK
Sequence of 6RG (Lolium perenne) (chain, as listed by the source): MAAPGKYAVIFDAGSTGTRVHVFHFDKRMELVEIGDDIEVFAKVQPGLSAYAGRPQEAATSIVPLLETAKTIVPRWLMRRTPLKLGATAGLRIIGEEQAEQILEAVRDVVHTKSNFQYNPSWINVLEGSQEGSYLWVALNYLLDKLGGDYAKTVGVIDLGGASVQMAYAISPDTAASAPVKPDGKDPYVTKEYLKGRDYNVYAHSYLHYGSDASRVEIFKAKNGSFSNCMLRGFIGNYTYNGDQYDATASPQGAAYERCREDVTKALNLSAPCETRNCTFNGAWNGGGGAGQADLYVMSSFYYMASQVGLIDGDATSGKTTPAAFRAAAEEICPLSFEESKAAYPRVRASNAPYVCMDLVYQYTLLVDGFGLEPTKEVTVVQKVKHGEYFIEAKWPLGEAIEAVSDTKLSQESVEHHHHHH
Sequence of Avaren (Actinomycete K97) (chain, as listed by the source): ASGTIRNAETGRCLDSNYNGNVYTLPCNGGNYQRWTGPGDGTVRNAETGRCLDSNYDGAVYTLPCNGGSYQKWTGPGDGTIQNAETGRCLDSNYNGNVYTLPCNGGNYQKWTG
Sequence of CHT (Homo sapiens) (chain, as listed by the source): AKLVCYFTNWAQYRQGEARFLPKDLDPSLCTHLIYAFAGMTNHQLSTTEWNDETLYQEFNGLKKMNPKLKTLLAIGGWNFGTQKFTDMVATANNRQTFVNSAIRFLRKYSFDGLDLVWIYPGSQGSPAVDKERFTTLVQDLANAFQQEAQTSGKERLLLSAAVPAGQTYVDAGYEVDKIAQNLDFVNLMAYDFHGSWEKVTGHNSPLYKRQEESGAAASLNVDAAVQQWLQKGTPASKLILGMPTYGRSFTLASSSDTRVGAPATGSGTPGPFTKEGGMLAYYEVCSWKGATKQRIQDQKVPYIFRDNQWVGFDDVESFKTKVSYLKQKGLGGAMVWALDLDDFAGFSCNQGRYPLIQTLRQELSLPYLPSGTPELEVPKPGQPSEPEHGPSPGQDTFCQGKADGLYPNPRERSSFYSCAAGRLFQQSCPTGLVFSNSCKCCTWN
Sequence of C3b (Homo sapiens), P01024 (P01024 23-667): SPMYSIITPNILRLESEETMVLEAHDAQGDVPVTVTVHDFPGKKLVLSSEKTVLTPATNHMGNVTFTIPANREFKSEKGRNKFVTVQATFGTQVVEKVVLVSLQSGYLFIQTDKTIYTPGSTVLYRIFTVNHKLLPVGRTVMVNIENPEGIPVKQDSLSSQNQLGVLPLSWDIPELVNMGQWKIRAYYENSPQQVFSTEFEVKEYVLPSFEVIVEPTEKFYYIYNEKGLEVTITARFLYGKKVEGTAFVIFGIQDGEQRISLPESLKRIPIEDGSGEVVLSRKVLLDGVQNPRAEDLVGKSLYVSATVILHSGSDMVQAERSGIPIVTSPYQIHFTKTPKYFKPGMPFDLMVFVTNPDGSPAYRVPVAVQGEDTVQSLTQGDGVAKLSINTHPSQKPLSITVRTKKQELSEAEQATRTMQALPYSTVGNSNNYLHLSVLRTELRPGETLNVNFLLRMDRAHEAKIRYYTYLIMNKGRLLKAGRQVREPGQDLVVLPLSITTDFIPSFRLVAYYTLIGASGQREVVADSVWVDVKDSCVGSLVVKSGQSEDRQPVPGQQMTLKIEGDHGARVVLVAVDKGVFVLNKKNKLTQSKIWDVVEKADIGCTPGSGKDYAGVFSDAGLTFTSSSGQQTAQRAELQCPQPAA
Sequence of CHI3L1 (Homo sapiens), P36222 (P36222 whole entry): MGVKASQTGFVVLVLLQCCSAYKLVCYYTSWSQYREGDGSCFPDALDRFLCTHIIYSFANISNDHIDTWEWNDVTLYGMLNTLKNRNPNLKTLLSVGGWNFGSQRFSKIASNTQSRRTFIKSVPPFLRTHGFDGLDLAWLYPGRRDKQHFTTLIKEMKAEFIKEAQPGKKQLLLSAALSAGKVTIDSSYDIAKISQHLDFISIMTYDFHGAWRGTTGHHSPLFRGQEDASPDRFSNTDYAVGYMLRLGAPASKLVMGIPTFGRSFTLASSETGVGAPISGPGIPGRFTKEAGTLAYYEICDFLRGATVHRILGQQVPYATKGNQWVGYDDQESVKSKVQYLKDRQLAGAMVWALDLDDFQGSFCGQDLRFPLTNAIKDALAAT

On to Avaren (Actinomycete K97), for which the figures for the “glycan array binding signal (z-score)” value in experiment [1] and in experiment [2] were -0.138 and -0.128, respectively.
Regarding PILRa (Mus musculus), Q2YSF3, the “glycan array binding signal (z-score)” value is 0.037 in experiment [3]; 0.134 in experiment [4]; -0.151 in experiment [5]; -0.127 in experiment [6]; -0.176 in experiment [2].
Regarding Siglec-8 (Homo sapiens), Q9NYZ4, the “glycan array binding signal (z-score)” value in [3] (mutation: R125K) was 0.206; in experiment [7], -0.14; in [5] (mutation: R125K), -0.339; in experiment [8], 0.028.
As for 6RG (Lolium perenne), the “glycan array binding signal (z-score)” value stood at 7.3 in experiment [9] and 6.52 in experiment [6].
For C3b (Homo sapiens), P01024, the “glycan array binding signal (z-score)” value in [10] was determined as 0.329.
As for CHT (Homo sapiens), the “glycan array binding signal (z-score)” value in experiment [5] (mutation: D138V, E140I) was 0.451.
With CHI3L1 (Homo sapiens), P36222, the “glycan array binding signal (z-score)” value in [8] is -0.032.
